Drawing on PubChem BioAssay (NCATS), this text covers activity change, negative = inhibition for 40 compounds.

Records with an inconclusive call do not appear. Values without a mark were called inactive. The call rests on the fitted dose curve; in most records, active means well fitted curve in either direction with a large enough effect (not every such curve was filed as active); inconclusive means small, poorly fitted or top-dose-only effect, or another doubt; inactive means flat fitted curve, though single readings scatter.
On the % scale 0 is the no-effect control and ±100 the full control effect.

A short description of this experiment: AP1 Signaling Pathway (AID 357).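 Further: ME-180 reporter cells stimulated with EGF at its EC50 level.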 As to conditions: ME-180 (cervical carcinoma) AP-1-bla reporter, EGF-induced, beta-lactamase ratio, 5 h; at 17.2 µM (top of the series) unless noted. The essentials:
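AP-1-bla ME-180 cells, Opti-MEM + 0.5% dialyzed FBS, plated overnight 37 °C. Cpd titration + EC50 EGF, 5 h 37 °C. CCF4 2.5 h RT; ex 405, em 460/530 ratio → %activity, AC50.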
Regarding `CC(=O)N1CCC2(CC1)C(C#N)=C(N)Oc1n[nH]c(C(F)(F)F)c12`, the activity change, negative = inhibition is 8.06%.

In the case of `COC(=O)C(NC(=O)c1ccco1)(Nc1ccc(Br)cn1)C(F)(F)F` (stereo not given), the activity change, negative = inhibition is -10.6%. Turning to `C=CCOc1ccc(/C(O)=C2/C(=O)C(=O)N(CCCN3CCOCC3)C2c2ccccc2)cc1` (stereo not given), the activity change, negative = inhibition is -4.92%.

Regarding `C=C(Br)Cn1c(CCCC)nc2ccccc21`, the activity change, negative = inhibition is -12.4%. `CC(C)(C)c1ccc(C(=O)C=[N+]=[N-])cc1`: the activity change, negative = inhibition is 0.479%. With `CSc1nc(N)nc(SCC(=O)OC(C)C)c1C#N`, the activity change, negative = inhibition was -15.6%. Turning to `CCCOc1ccc(N2C(=O)CC(N(CCC)C(=O)CCC(=O)O)C2=O)cc1` (stereo not given), the activity change, negative = inhibition is 3.59%.

For `COc1ccc(Oc2nc3c(c(=O)n(C)c(=O)n3C)n2Cc2cccc(OC)c2)cc1`, the activity change, negative = inhibition was -6%. In the case of `CCOC(=O)CCNc1n[nH]c(=O)[nH]c1=O`, the activity change, negative = inhibition was 7.71%. The same measure for `Nc1nc2n(n1)C(c1ccc(F)cc1)CC(c1ccc(F)cc1)N2` (stereo not given): -1.23%.

On to `COc1ccccc1N1CCN(CCOc2c(OC)cccc2OC)CC1`, for which the activity change, negative = inhibition is 12.4%. With `CC1(C)CC(=O)C2=C(C1)OC(N)=C(C#N)[C@@]21C(=O)N(CC(N)=O)c2ccccc21`, the activity change, negative = inhibition was 10.8%. For the compound `CC1(c2ccco2)NC(=O)NC1=O` (stereo not given), the activity change, negative = inhibition was 5.26%.

On to `COC(=O)c1cc(Br)c(=O)n(Cc2ccco2)c1`, for which the activity change, negative = inhibition is 10.7%. As to `CCc1cc2c(=O)c(-c3cscn3)coc2c(CN(C)C)c1O`, the activity change, negative = inhibition is 26.5%. On to `COc1cc(C)nc(Oc2ccc(OCCOc3ccc(C)cc3)nn2)n1`, for which the activity change, negative = inhibition is -8.32%.

On to `Cc1cc(=O)oc(C)c1C(=O)NCCC1=CCCCC1`, for which the activity change, negative = inhibition is 12.2%. For the compound `O=C(CC(c1ccco1)S(=O)(=O)c1ccccc1)c1ccc(F)cc1` (stereo not given), the activity change, negative = inhibition is -0.192%. As for `COc1ccc(-c2nn3c(-c4ccccn4)nnc3s2)cc1OC`, the activity change, negative = inhibition is -16.2%. Take `Nc1nc(NC(=O)Cc2ccccc2)nn1-c1ccccc1`: the activity change, negative = inhibition was 5.76%. As for `CSc1nc2[nH]c3c(c2c2nncn12)CC(C)(C)OC3`, the activity change, negative = inhibition is -4.3%. Next, `Cn1c(=O)[nH]c2cc(Cl)cnc21`: 7.54%. Regarding `CCCOc1ccc(C2/C(=C(/O)c3ccccc3)C(=O)C(=O)N2CCCN(C)C)cc1OC` (stereo not given), the activity change, negative = inhibition was 13.7%. `CCCc1cc(NCCN2CCOCC2)n2c(nc3ccccc32)c1C#N`: the activity change, negative = inhibition was -11.4%.

As for `CCNc1sc(C(=O)c2cccs2)c(N)c1C#N`, the activity change, negative = inhibition is -8.55%. As to `O=C1C2ON(c3ccccc3)C(c3ccncc3)C2C(=O)N1c1ccc(Br)cc1` (stereo not given), the activity change, negative = inhibition is -1.42%.

As to `CC1=CC=CN2CC(O)CN=C12` (stereo not given), the activity change, negative = inhibition was 3.58%.

With `CCOC(=O)CNC(=O)CNC(=O)c1ccc(OCC(C)C)cc1`, the activity change, negative = inhibition was -5.66%. Take `Cc1cc(=O)oc(C)c1C(=O)NCCc1ccccc1`: the activity change, negative = inhibition is 8.18%.

`Cc1ccc(N2CN=c3s/c(=C\c4cccnc4)c(=O)n3C2)cc1`: the activity change, negative = inhibition is -7.29%.

As for `Cn1c(=O)c2c(nc(OCc3cccnc3)n2Cc2ccccc2)n(C)c1=O`, the activity change, negative = inhibition was -9.82%. The same measure for `CCNC(=O)COn1c(SCC(=O)NCC)nc2ccccc2c1=O`: -9.03%; for `COc1ccc(C2=CC(c3cccc(OC)c3)n3nnnc3N2)cc1` (stereo not given): -24.4%. Consider `CN1C(=S)SC(N(O)C(=O)Nc2ccccc2)C1(C)C` (stereo not given), for which the activity change, negative = inhibition is 1.19%. Next, `COc1cc(C(=O)Nc2nccs2)cc(OC)c1OC`: 12.8%. The same measure for `COc1ccc(OC)c(C2=Nn3c(nnc3-c3ccco3)SC2)c1`: -13.7%.

Take `COc1ccccc1-n1c(N)c(C(=O)NCC2CCCO2)c2nc3ccccc3nc21` (stereo not given): the activity change, negative = inhibition was 19.4%. Next, `C=CCNc1nc(-c2cccc(OC)c2O)nc2ccccc12`: 20.2%; `Cc1nc(NCc2ccccc2)c(C(N)=O)c2c1COC(C)(C)C2`: 1.8%. Take `CCCOc1cccc(C2/C(=C(/O)c3ccc(F)cc3)C(=O)C(=O)N2CCN(C)C)c1` (stereo not given): the activity change, negative = inhibition is 3.27%.
